Hits are enriched below; roughly 4.7% of the tested compounds scored in any of these assays.
PfHsp90 yeast 2: growth inhibition of PfHsp90-expressing yeast, primary screen, antimalarial PfHsp90 inhibitor project, S. cerevisiae, BacTiter-Glo luminescence, single point, set 2 | BacTiter-Glo ATP, 48 h; yeast lacking PDR1 and PDR3 efflux regulators | inhibition, % at 9.4 µM | 310,000 tested, 0.32% active;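 active = every replicate shows inhibition above about 80%, whatever the replicate mean, limit read from the data; inconclusive = mean inhibition reaches the set limit but some replicate falls short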;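 note: 0% = DMSO neutral controls and 100% = 20 µM radicicol positive controls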
tim10-1 inh: growth inhibitors of tim10-1 mutant yeast, primary screen, luminescence, uHTS; S. cerevisiae tim10-1 ts strain growth, BacTiter-Glo, 24 h; inhibition, % at 20 µM; 330,000 tested, 2.2% active; AID 463190, 2010;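 active = inhibition of at least 40%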;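 note: mutant grown at 25 °C; 0% = DMSO wells with yeast and 100% = wells holding no yeast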
ATG4B inh: ATG4B protease inhibitors, primary screen, biochemical, fluorescence, uHTS. Cysteine protease ATG4B (Homo sapiens), Q9Y4P1. ATG4B cleavage of LC3-PLA2, NBD-HPC fluorescence, 1 h. inhibition, % at 8.33 µM. 340,000 tested, 0.51% active. AID 504462, 2011; in the data active = inhibition above about 40%
Target sequence (Q9Y4P1 whole entry, looked up): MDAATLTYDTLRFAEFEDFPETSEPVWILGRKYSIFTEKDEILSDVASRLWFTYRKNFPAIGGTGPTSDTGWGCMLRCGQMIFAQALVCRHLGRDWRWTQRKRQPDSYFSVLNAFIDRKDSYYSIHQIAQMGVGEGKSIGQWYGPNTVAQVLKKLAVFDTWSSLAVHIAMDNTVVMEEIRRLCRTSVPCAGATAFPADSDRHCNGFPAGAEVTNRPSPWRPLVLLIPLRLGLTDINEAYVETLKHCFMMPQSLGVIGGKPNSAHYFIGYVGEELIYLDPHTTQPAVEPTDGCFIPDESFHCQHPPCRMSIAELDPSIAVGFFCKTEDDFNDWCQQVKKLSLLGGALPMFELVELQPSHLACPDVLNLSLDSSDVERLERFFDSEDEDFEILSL
tim23-1 inh: growth inhibitors of tim23-1 mutant yeast, primary screen, luminescence, uHTS; S. cerevisiae tim23-1 growth, BacTiter-Glo luminescence, 24 h; inhibition, % at 20 µM; 330,000 tested, 1.3% active; AID 463212, 2010;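 active = growth inhibition of the mutant yeast at or above 50%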;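 note: temperature-sensitive mutant grown at 25 °C; plate controls were DMSO-treated mutant yeast for no effect and medium wells lacking yeast for full effect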
TIM10 inh: growth inhibitors of isogenic TIM10 control yeast, primary screen, counter-screen for tim10-1 yeast inhibitor project, luminescence, uHTS | S. cerevisiae TIM10 strain growth, BacTiter-Glo luminescence, 24 h | inhibition, % at 10 µM | 330,000 tested, 1.4% active | AID 463195, 2010;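 active = inhibition of 40% or more at the single tested concentration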;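 note: wild-type TIM10 isogenic control strain grown at permissive 25 °C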
SKKanGAS inh: S. pyogenes SKKanGAS growth inhibitors in kanamycin, primary screen, streptokinase expression inhibitor project, SKKanGAS strain, BacTiter-Glo luminescence. 6 h. inhibition, % at 7.5 µM. 300,000 tested, 1.3% active. AID 1662, 2009;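 active = mean replicate score, as percent of positive control median, at least 50; inconclusive = mean below 50 but one replicate at or above 50; inactive = mean and every replicate below 50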;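 note: strain carries kanamycin resistance gene driven by streptokinase promoter and grows in 40 µg/ml kanamycin; loss of luminescence reflects streptokinase promoter inhibition or plain growth inhibition; 0% = median of DMSO wells and 100% = positive control at its reference dose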
Starred values were filed as active, the others as inactive; u = inconclusive; x = not tested or not shown.

SMILES	PfHsp90 yeast 2	tim10-1 inh	ATG4B inh	tim23-1 inh	TIM10 inh	SKKanGAS inh
COc1ccc(CCn2c(C3CCCCC3)nc3c(c(=O)c4ccccc4n3C)c2=O)cc1	x	3	-1	41	34	68*
CCOC(=O)Nc1sc(C)nc1-c1ccccc1	0	-21	-1	0	-7	-8
O=C(Nc1nc(-c2ccccn2)cs1)c1ccc2c(c1)OCCO2	1	5	2	14	3	83*
COC(=O)C(C)NC(=S)N1CCN(c2c(F)cc3c(=O)c(C(=O)O)cn(C4CC4)c3c2OC)CC1C (stereo not given)	15	2	-8	-15	3	95*
CCOC(=O)/C(=C\c1cccnc1)C(=O)c1cc(C(C)=O)c(Nc2ccccc2)s1	103*	14	2	47	28	-37
O=[N+]([O-])c1cc(Cl)c2cccnc2c1O	-44	10	-7	-38	7	83*
Cc1c(N/N=C(\C#N)C(=O)c2ccc(Cl)cc2)c(=O)n(-c2ccccc2)n1C	20	x	-8	x	x	100*
CC(C)OC(=O)c1cccnc1SCC(=O)N(C)c1ccccc1	x	34	-2	33	30	0
COc1ccc(/C=C2\SC(=N)N(c3nccs3)C2=O)cc1OC	-34	22	-9	31	11	89*
COCC(=O)Nc1c(C(=O)Nc2cccc(OC)c2)oc2ccccc12	x	32	-16	33	31	0
CN=C1SC(CC(=O)Nc2ccccc2F)C(=O)N1C (stereo not given)	-4	7	5	1	-1	3
CC(C)Cn1c(C(C)C)nc([N+](=O)[O-])c1Sc1ccc(Cl)cn1	x	37	-2	48	23	6
C[C@H]1COc2c(N3CCN(C)CC3)c(F)cc3c(=O)c(C(=O)O)cn1c23	-4	-6	7	3	7	107*
COc1ccc(Nc2c(-c3ccc(C)cc3)nc3cnccn23)cc1	-20	14	10	35	10	1
CC12CCC(C/C1=N\N=C1\NC(=O)/C(=C\c3ccc(Cl)cc3)S1)C2(C)C (stereo not given)	-4	34	12	15	3	106*
N#C/C(=C\c1cccnc1)c1ccccc1[N+](=O)[O-]	12	34	-6	23	6	1
COC(=O)c1ccc(-c2cc(CC3(C(=O)OC)CCN(C(=O)OC(C)(C)C)CC3)on2)cc1	-5	31	-1	23	19	9
Cc1[nH][nH]c(=O)c1C(c1ccc(-c2cccc(C(=O)O)c2)o1)c1c(C)[nH][nH]c1=O	26	8	0	12	6	7
COc1ccc(C(=O)NNC(=O)c2cccc(S(=O)(=O)N3CCOCC3)c2)cc1	x	-7	-1	3	-9	x
CCOC(=O)c1c(C)nc2c(c1-c1cc(OC)ccc1OC)C(=O)c1ccccc1-2	-5	11	-7	-7	3	9
Cc1cc2oc(=O)cc(CN(C)Cc3ccccc3Cl)c2cc1C	-16	-2	1	-4	-20	62*
O=C1CN(/N=C/c2ccc([N+](=O)[O-])o2)C(=O)N1	x	5	1	-2	8	84*
CCc1ccccc1-n1nnnc1-c1cnccc1C(F)(F)F	-13	27	2	29	17	4
Clc1ccc2nc(-c3ccccn3)c(Nc3ccc4c(c3)OCO4)n2c1	-4	x	24	x	x	92*
Cc1cccc(C)c1NC(=S)N/N=C/c1ccc(OCCC(C)C)cc1	x	27	-1	-6	16	67*
Cc1cc(C)n2c(SCC(=O)NC3CCCCC3C)nnc2n1 (stereo not given)	20	12	-4	8	6	-6
Cc1ccc(S(=O)(=O)NCC(=O)OCC(=O)N2N=C(c3ccc(Cl)cc3)CC2c2ccco2)cc1C (stereo not given)	11	40	-4	1	34	70*
CCC(CC)c1nn2c(N)c(/C=C3\C(C)=Nc4ccccc43)c(=O)nc2s1	x	13	13	18	-15	62*

Source: PubChem (several laboratories)
